This note sets out measurements from PubChem BioAssay AID1445 (SRMLSC, 2008).

The campaign covered roughly 220,000 compounds. About 910 (0.41%) were called active.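 The calls were made as follows: active = primary inhibition above the hit cutoff, then over 50% inhibition at one or more dose response concentrations (cut at about 23% in these data, passing the limit was not always enough); inconclusive = conflicting primary data, or primary hits not chosen for dose response; inactive = low primary inhibition, or under 50% at every dose.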 What follows is part of a selection rich in actives, with near analogues and random picks from the rest. Entries with a potency or affinity are not part of this list.

Chain of Aminopeptidase N (Plasmodium falciparum (isolate 3D7)) (O96935 whole entry, looked up): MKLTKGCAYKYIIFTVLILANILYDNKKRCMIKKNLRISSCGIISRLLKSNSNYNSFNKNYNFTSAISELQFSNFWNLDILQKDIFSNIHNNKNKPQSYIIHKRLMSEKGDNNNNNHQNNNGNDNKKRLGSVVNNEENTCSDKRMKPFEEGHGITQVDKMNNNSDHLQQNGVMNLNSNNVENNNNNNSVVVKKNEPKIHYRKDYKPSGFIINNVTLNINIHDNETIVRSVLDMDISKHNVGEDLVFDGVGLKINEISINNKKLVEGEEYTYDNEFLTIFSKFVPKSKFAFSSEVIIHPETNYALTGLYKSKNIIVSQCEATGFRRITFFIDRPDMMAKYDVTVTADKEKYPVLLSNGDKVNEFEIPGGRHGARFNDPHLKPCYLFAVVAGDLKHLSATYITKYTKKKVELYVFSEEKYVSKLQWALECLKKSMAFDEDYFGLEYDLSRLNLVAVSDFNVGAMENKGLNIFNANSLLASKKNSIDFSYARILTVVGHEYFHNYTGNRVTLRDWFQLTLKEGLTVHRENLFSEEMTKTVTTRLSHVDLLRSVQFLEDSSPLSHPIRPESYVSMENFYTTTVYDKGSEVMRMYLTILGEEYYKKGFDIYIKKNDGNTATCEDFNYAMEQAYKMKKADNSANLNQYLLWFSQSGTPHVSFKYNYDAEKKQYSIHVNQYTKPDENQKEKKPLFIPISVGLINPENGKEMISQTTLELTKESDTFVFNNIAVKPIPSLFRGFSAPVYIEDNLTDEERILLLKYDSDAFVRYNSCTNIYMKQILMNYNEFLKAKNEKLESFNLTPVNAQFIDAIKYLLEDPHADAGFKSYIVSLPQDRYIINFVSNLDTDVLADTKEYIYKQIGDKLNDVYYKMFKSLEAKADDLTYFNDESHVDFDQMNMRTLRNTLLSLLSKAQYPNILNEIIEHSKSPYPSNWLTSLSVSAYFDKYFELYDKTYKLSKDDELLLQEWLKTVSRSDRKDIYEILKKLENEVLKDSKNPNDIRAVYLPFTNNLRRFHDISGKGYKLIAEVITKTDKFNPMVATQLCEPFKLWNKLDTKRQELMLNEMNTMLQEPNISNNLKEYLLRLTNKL

The experiment addresses Aminopeptidase N (Plasmodium falciparum (isolate 3D7)) (UniProt O96935). Put plainly: P. falciparum M1AAP inhibitors, biochemical, fluorogenic H-Leu-NHMec substrate, 1536-well (AID 1445).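 Also: plate controls were DMSO full reaction for no effect and no enzyme background for full effect.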 The settings on record: recombinant M1AAP, H-Leu-NHMec fluorogenic kinetic assay; at 30 µM, active compounds read high unless noted.
What is called inhibition is the drop in the measured response relative to a control, in per cent. In the case of `O=C(N/N=C/c1cccc([N+](=O)[O-])c1)c1cc(-c2ccc3c4c(cccc24)CC3)n[nH]1`, the inhibition is 6.89% (inactive).
The value for `COC(=O)c1cc2c(ccn2-c2ccc(F)cc2)n1CC(=O)OC(C)C` was 1.89% (inactive); that for `CCOc1cc(NS(=O)(=O)c2ccc(OC)cc2)c(OCC)cc1NC(=O)c1ccco1` was 1.99% (inactive); that for `O=CN1N=C(c2ccccc2)CC1c1ccccc1[N+](=O)[O-]` (stereo not given) was 0.38% (inactive).
`Cc1cc(/C=C2/C(=N)N3C(=NC2=O)SN=C3S(C)(=O)=O)c(C)n1-c1ccccc1F`: the inhibition is 8.82% (inactive).
Consider `Cn1c(=O)cc(SCC(=O)N2CCCC2)c2ccccc21`, for which the inhibition is 7.32% (inactive).
The value for `Cn1cnnc1SC1CCCCC1NS(=O)(=O)c1ccccc1` (stereo not given) was -1.9% (inactive); that for `CCOC(=O)N1CCN(C(=O)CN2C(=O)COc3ccc(C(C)(C)C)cc32)CC1` was 2.47% (inactive); that for `Cc1ccc(C(=O)Nc2c(-c3cccs3)c(=O)c3ccccc3n2C)cc1` was 5.78% (inactive).
As to `Cc1ccc(CN(Cc2cc3cc4c(cc3[nH]c2=O)OCCO4)Cc2nnnn2Cc2ccco2)cc1`, the inhibition is 22.7% (inactive).
`CC(/C=N/NC(=O)Cn1cnc2c1c(=O)n(C)c(=O)n2C)=C\c1ccco1`: the inhibition is 5.25% (inactive).
The result for `CC(/C=C1\SC(=S)N(NC(=O)c2ccccc2C)C1=O)=C\c1ccccc1` reads 4.17% (inactive); that for `CN(C)c1ccc(/C=N/NC(=O)CCCO)cc1`, 16.7% (inactive); that for `C/C(N)=C(/C#N)C(=O)COC(=O)Cc1coc2cc(C)ccc12`, 4.44% (inactive).
In the case of `CC1(C)CC(=O)C(/C=N/n2cnc3ccccc3c2=O)=C(O)C1`, the inhibition was 11.3% (inactive).
As to `CSc1ncccc1C(=O)OCC(=O)N(C)C`, the inhibition was 7.72% (inactive).
The result for `CCOC(=O)c1ccc(NC(=O)CSc2ncccn2)cc1` reads 25.8% (active); that for `O=C(O)c1cccc(S(=O)(=O)Nc2ccccc2Cl)c1`, 0.86% (inactive).
In the case of `O=C(CCCN1C(=O)S/C(=C\c2ccccc2)C1=O)NNC(=O)c1ccccc1O`, the inhibition is -1.57% (inactive).
Regarding `COC(=O)[C@@H](NC(=O)NC(C)CCc1ccccc1)C(C)C` (stereo not given in full), the inhibition was 23.4% (active).
With `CCc1nc(NCc2ccco2)c2oc3ccccc3c2n1`, the inhibition was 2.95% (inactive).
Consider `COc1cc(S(=O)(=O)NCc2cccnc2)c(OC)cc1Br`, for which the inhibition was -4.04% (inactive).
Take `CCCOc1nc2c(c(=O)n(C)c(=O)n2C)n1CCC`: the inhibition is 24.2% (active).
For `NS(=O)(=O)c1ccc(CCNC(=O)c2ccc(S(=O)(=O)N3CCCCC3)cc2)cc1`, the inhibition is 15.2% (inactive).
For `CCN1CCc2c(OCC(=O)N3CCCCC3)cccc2C1=O`, the inhibition is 1.05% (inactive).
